# Measured values from publication PMC11006913.
# Where a chain is given by its changes, count along the chain named.
# Legend:
# Test in all cases: PBM; 200 nM protein, PBS
# Settings in all cases: dsDNA, one strand shown
# HOXB4 [1] = biological target: HOXB4 (Homo sapiens, UniProt P17483 148-234)
# HOXC10 [2] = biological target: HOXC10 (Homo sapiens, UniProt Q9NYD6 254-340)
# HOXB4 [3] = biological target: HOXB4 (Homo sapiens, UniProt P17483 148-234, V174I)
# HOXC10 [4] = biological target: HOXC10 (Homo sapiens, UniProt Q9NYD6 254-340, K271E)
# Sequence of HOXC10 (Homo sapiens, UniProt Q9NYD6 254-340, K271E) (Q9NYD6 254-340 K271E): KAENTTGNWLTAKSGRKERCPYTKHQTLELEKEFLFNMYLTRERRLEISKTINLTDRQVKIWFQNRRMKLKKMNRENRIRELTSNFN
# HOXA7 [5] = biological target: HOXA7 (Homo sapiens, UniProt P31268 116-202)
# Sequence of HOXA7 (Homo sapiens, UniProt P31268 116-202) (P31268 116-202): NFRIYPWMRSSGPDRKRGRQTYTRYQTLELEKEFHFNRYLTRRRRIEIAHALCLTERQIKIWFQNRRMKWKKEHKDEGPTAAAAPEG
# HOXA7 [6] = biological target: HOXA7 (Homo sapiens, UniProt P31268 116-202, W177C)
# Sequence of HOXA7 (Homo sapiens, UniProt P31268 116-202, W177C) (P31268 116-202 W177C): as the sequence (P31268 116-202) above, with W62C counted along it
# ALX4 [7] = biological target: ALX4 (Homo sapiens, UniProt Q9H161 200-286)
# Sequence of ALX4 (Homo sapiens, UniProt Q9H161 200-286) (Q9H161 200-286): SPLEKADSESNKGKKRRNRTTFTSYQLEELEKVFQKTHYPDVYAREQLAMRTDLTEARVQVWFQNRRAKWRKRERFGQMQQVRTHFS
# ALX4 [8] = biological target: ALX4 (Homo sapiens, UniProt Q9H161 200-286, Q225E)
# Sequence of ALX4 (Homo sapiens, UniProt Q9H161 200-286, Q225E) (Q9H161 200-286 Q225E): as the sequence (Q9H161 200-286) above, with Q26E counted along it
# VAX1 [9] = biological target: VAX1 (Homo sapiens, UniProt Q5SQQ9 86-172)
# Sequence of VAX1 (Homo sapiens, UniProt Q5SQQ9 86-172) (Q5SQQ9 86-172): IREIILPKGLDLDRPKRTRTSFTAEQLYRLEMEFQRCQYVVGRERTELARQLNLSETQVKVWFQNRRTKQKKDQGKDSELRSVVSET
# VAX1 [10] = biological target: VAX1 (Homo sapiens, UniProt Q5SQQ9 86-172, T142I)
# Sequence of VAX1 (Homo sapiens, UniProt Q5SQQ9 86-172, T142I) (Q5SQQ9 86-172 T142I): as the sequence (Q5SQQ9 86-172) above, with T57I counted along it
# VAX1 [11] = biological target: VAX1 (Homo sapiens, UniProt Q5SQQ9 86-172, K157R)
# Sequence of VAX1 (Homo sapiens, UniProt Q5SQQ9 86-172, K157R) (Q5SQQ9 86-172 K157R): as the sequence (Q5SQQ9 86-172) above, with K72R counted along it
# HOXB6 [12] = biological target: HOXB6 (Homo sapiens, UniProt P17509 132-218, K202E)
# Sequence of HOXB6 (Homo sapiens, UniProt P17509 132-218, K202E) (P17509 132-218 K202E): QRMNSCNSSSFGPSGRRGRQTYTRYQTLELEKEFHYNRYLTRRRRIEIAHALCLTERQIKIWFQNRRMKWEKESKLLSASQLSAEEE
# ALX1 [13] = biological target: ALX1 (Homo sapiens, UniProt Q15699 118-204, L144V)
# Sequence of ALX1 (Homo sapiens, UniProt Q15699 118-204, L144V) (Q15699 118-204 L144V): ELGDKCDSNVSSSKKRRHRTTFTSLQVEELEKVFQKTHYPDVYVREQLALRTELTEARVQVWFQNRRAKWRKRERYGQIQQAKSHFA
# ALX1 [14] = biological target: ALX1 (Homo sapiens, UniProt Q15699 118-204, L144R)
# Sequence of ALX1 (Homo sapiens, UniProt Q15699 118-204, L144R) (Q15699 118-204 L144R): as the sequence (Q15699 118-204 L144V) above, with V27R counted along it
# ALX1 [15] = biological target: ALX1 (Homo sapiens, UniProt Q15699 118-204)
# Sequence of ALX1 (Homo sapiens, UniProt Q15699 118-204) (Q15699 118-204): as the sequence (Q15699 118-204 L144V) above, with V27L counted along it
# HOXB6 [16] = biological target: HOXB6 (Homo sapiens, UniProt P17509 132-218)
# Sequence of HOXB6 (Homo sapiens, UniProt P17509 132-218) (P17509 132-218): as the sequence (P17509 132-218 K202E) above, with E71K counted along it
# NKX2-6 = biological target: T1, NKX2-6 (Homo sapiens, UniProt A6NCS4 118-204, R150C)
# T1 sequence: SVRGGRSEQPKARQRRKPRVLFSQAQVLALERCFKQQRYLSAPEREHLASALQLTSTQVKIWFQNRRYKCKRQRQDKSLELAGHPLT
# MSX2 [17] = biological target: MSX2 (Homo sapiens, UniProt P35548 130-214, R199I)
# Sequence of MSX2 (Homo sapiens, UniProt P35548 130-214, R199I) (P35548 130-214 R199I): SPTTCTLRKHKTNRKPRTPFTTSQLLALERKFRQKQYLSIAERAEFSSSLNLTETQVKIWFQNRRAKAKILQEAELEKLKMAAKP
# ALX3 [18] = biological target: ALX3 (Homo sapiens, UniProt O95076 139-225, N203Q)
# Sequence of ALX3 (Homo sapiens, UniProt O95076 139-225, N203Q) (O95076 139-225 N203Q): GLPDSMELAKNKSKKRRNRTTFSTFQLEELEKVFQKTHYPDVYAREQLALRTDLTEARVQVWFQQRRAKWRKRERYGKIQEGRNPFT
# MSX2 [19] = biological target: MSX2 (Homo sapiens, UniProt P35548 130-214)
# Sequence of MSX2 (Homo sapiens, UniProt P35548 130-214) (P35548 130-214): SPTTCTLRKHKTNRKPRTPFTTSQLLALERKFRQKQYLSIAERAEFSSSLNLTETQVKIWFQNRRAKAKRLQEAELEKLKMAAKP
# ALX3 [20] = biological target: ALX3 (Homo sapiens, UniProt O95076 139-225)
# Sequence of ALX3 (Homo sapiens, UniProt O95076 139-225) (O95076 139-225): as the sequence (O95076 139-225 N203Q) above, with Q65N counted along it
# ALX3 [21] = biological target: ALX3 (Homo sapiens, UniProt O95076 139-225, L168Q)
# Sequence of ALX3 (Homo sapiens, UniProt O95076 139-225, L168Q) (O95076 139-225 L168Q): as the sequence (O95076 139-225 N203Q) above, with L30Q, Q65N counted along it
# ALX3 [22] = biological target: ALX3 (Homo sapiens, UniProt O95076 139-225, L168V)
# Sequence of ALX3 (Homo sapiens, UniProt O95076 139-225, L168V) (O95076 139-225 L168V): as the sequence (O95076 139-225 N203Q) above, with L30V, Q65N counted along it
# MSX2 [23] = biological target: MSX2 (Homo sapiens, UniProt P35548 130-214, F161Y)
# Sequence of MSX2 (Homo sapiens, UniProt P35548 130-214, F161Y) (P35548 130-214 F161Y): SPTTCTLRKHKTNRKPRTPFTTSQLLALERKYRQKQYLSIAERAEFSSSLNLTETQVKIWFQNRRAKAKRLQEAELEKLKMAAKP
# ALX3 [24] = biological target: ALX3 (Homo sapiens, UniProt O95076 139-225, N203S)
# Sequence of ALX3 (Homo sapiens, UniProt O95076 139-225, N203S) (O95076 139-225 N203S): as the sequence (O95076 139-225 N203Q) above, with Q65S counted along it
# PRRX1 [25] = biological target: PRRX1 (Homo sapiens, UniProt P54821 80-166, F113S)
# Sequence of PRRX1 (Homo sapiens, UniProt P54821 80-166, F113S) (P54821 80-166 F113S): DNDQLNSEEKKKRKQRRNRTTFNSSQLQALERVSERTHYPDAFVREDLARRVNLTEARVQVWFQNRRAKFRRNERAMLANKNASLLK
# PRRX1 [26] = biological target: PRRX1 (Homo sapiens, UniProt P54821 80-166)
# Sequence of PRRX1 (Homo sapiens, UniProt P54821 80-166) (P54821 80-166): as the sequence (P54821 80-166 F113S) above, with S34F counted along it
# HOXA2 [27] = biological target: HOXA2 (Homo sapiens, UniProt O43364 129-215, R185T)
# Sequence of HOXA2 (Homo sapiens, UniProt O43364 129-215, R185T) (O43364 129-215 R185T): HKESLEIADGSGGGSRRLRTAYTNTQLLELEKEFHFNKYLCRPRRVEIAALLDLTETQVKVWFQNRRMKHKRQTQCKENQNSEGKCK
# HOXA2 [28] = biological target: HOXA2 (Homo sapiens, UniProt O43364 129-215, R185K)
# Sequence of HOXA2 (Homo sapiens, UniProt O43364 129-215, R185K) (O43364 129-215 R185K): as the sequence (O43364 129-215 R185T) above, with T57K counted along it
# HOXA2 [29] = biological target: HOXA2 (Homo sapiens, UniProt O43364 129-215, Y150S)
# Sequence of HOXA2 (Homo sapiens, UniProt O43364 129-215, Y150S) (O43364 129-215 Y150S): as the sequence (O43364 129-215 R185T) above, with Y22S, T57R counted along it
# HOXA2 [30] = biological target: HOXA2 (Homo sapiens, UniProt O43364 129-215)
# Sequence of HOXA2 (Homo sapiens, UniProt O43364 129-215) (O43364 129-215): as the sequence (O43364 129-215 R185T) above, with T57R counted along it
# PAX4 [31] = biological target: T2, PAX4 (Homo sapiens, UniProt O43316 9-242, R200K)
# T2 sequence: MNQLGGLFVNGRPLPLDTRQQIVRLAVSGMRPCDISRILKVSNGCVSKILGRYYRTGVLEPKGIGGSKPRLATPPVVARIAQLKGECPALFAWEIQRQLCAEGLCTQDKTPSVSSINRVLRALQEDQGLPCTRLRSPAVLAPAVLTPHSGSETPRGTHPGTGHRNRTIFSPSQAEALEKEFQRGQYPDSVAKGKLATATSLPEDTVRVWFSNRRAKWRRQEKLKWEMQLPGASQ
# PAX4 [32] = biological target: T3, PAX4 (Homo sapiens, UniProt O43316 9-242)
# T3 sequence: T2 sequence with K192R
# PAX4 [33] = biological target: T4, PAX4 (Homo sapiens, UniProt O43316 9-242, R200Q)
# T4 sequence: T2 sequence with K192Q
# PAX4 [34] = biological target: T5, PAX4 (Homo sapiens, UniProt O43316 9-242, F177V)
# T5 sequence: T2 sequence with F169V, K192R
# PAX4 [35] = biological target: T6, PAX4 (Homo sapiens, UniProt O43316 9-242, F177Y)
# T6 sequence: T2 sequence with F169Y, K192R
# PAX4 [36] = biological target: T7, PAX4 (Homo sapiens, UniProt O43316 9-242, R227W)
# T7 sequence: T2 sequence with K192R, R219W
# Sequence of HOXB4 (Homo sapiens, UniProt P17483 148-234, V174I) (P17483 148-234 V174I): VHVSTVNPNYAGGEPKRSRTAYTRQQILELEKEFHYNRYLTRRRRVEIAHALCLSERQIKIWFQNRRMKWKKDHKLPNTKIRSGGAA
# Sequence of HOXB4 (Homo sapiens, UniProt P17483 148-234) (P17483 148-234): as the sequence (P17483 148-234 V174I) above, with I27V counted along it
# Sequence of HOXC10 (Homo sapiens, UniProt Q9NYD6 254-340) (Q9NYD6 254-340): as the sequence (Q9NYD6 254-340 K271E) above, with E18K counted along it
sequence,measurement,setting,value
CAGGGTCC,binding signal,HOXB4 [1],"7.33 upbm affinity estimate (log intensity, higher = more binding, comparable within an allelic series)"
same,binding signal,HOXC10 [2],"10 upbm affinity estimate (log intensity, higher = more binding, comparable within an allelic series)"
same,binding signal,HOXB4 [3],"7.37 upbm affinity estimate (log intensity, higher = more binding, comparable within an allelic series)"
same,binding signal,HOXC10 [4],"10 upbm affinity estimate (log intensity, higher = more binding, comparable within an allelic series)"
CCACAGGC,binding signal,HOXB4 [1],"7.72 upbm affinity estimate (log intensity, higher = more binding, comparable within an allelic series)"
same,binding signal,HOXB4 [3],"7.85 upbm affinity estimate (log intensity, higher = more binding, comparable within an allelic series)"
ACCGTGCC,binding signal,HOXB4 [1],"7.42 upbm affinity estimate (log intensity, higher = more binding, comparable within an allelic series)"
same,binding signal,HOXA7 [5],"8.5 upbm affinity estimate (log intensity, higher = more binding, comparable within an allelic series)"
same,binding signal,HOXB4 [3],"7.71 upbm affinity estimate (log intensity, higher = more binding, comparable within an allelic series)"
same,binding signal,HOXA7 [6],"8.5 upbm affinity estimate (log intensity, higher = more binding, comparable within an allelic series)"
CTGGAGCC,binding signal,HOXB4 [1],"7.25 upbm affinity estimate (log intensity, higher = more binding, comparable within an allelic series)"
same,binding signal,ALX4 [7],"7.69 upbm affinity estimate (log intensity, higher = more binding, comparable within an allelic series)"
same,binding signal,ALX4 [8],"8.02 upbm affinity estimate (log intensity, higher = more binding, comparable within an allelic series)"
same,binding signal,HOXB4 [3],"7.29 upbm affinity estimate (log intensity, higher = more binding, comparable within an allelic series)"
same,binding signal,VAX1 [9],"6.85 upbm affinity estimate (log intensity, higher = more binding, comparable within an allelic series)"
same,binding signal,VAX1 [10],"6.94 upbm affinity estimate (log intensity, higher = more binding, comparable within an allelic series)"
same,binding signal,VAX1 [11],"6.67 upbm affinity estimate (log intensity, higher = more binding, comparable within an allelic series)"
TAGATTGA,binding signal,HOXB4 [1],"10.2 upbm affinity estimate (log intensity, higher = more binding, comparable within an allelic series)"
same,binding signal,HOXB4 [3],"10.3 upbm affinity estimate (log intensity, higher = more binding, comparable within an allelic series)"
AGGCGCGC,binding signal,HOXB4 [1],"7.53 upbm affinity estimate (log intensity, higher = more binding, comparable within an allelic series)"
same,binding signal,HOXB6 [12],"9.19 upbm affinity estimate (log intensity, higher = more binding, comparable within an allelic series)"
same,binding signal,HOXB4 [3],"7.6 upbm affinity estimate (log intensity, higher = more binding, comparable within an allelic series)"
same,binding signal,ALX1 [13],"6.59 upbm affinity estimate (log intensity, higher = more binding, comparable within an allelic series)"
same,binding signal,ALX1 [14],"6.72 upbm affinity estimate (log intensity, higher = more binding, comparable within an allelic series)"
same,binding signal,ALX1 [15],"6.44 upbm affinity estimate (log intensity, higher = more binding, comparable within an allelic series)"
same,binding signal,HOXB6 [16],"8.96 upbm affinity estimate (log intensity, higher = more binding, comparable within an allelic series)"
ATCTCTTA,binding signal,HOXB4 [1],"9.96 upbm affinity estimate (log intensity, higher = more binding, comparable within an allelic series)"
same,binding signal,HOXB4 [3],"9.9 upbm affinity estimate (log intensity, higher = more binding, comparable within an allelic series)"
GAGCCGGC,binding signal,HOXB4 [1],"7.56 upbm affinity estimate (log intensity, higher = more binding, comparable within an allelic series)"
same,binding signal,HOXC10 [2],"10 upbm affinity estimate (log intensity, higher = more binding, comparable within an allelic series)"
same,binding signal,HOXB4 [3],"7.62 upbm affinity estimate (log intensity, higher = more binding, comparable within an allelic series)"
same,binding signal,NKX2-6,"9.46 upbm affinity estimate (log intensity, higher = more binding, comparable within an allelic series)"
same,binding signal,MSX2 [17],"9.47 upbm affinity estimate (log intensity, higher = more binding, comparable within an allelic series)"
same,binding signal,ALX3 [18],"7.82 upbm affinity estimate (log intensity, higher = more binding, comparable within an allelic series)"
same,binding signal,HOXC10 [4],"9.91 upbm affinity estimate (log intensity, higher = more binding, comparable within an allelic series)"
same,binding signal,MSX2 [19],"9.45 upbm affinity estimate (log intensity, higher = more binding, comparable within an allelic series)"
same,binding signal,ALX3 [20],"7.87 upbm affinity estimate (log intensity, higher = more binding, comparable within an allelic series)"
same,binding signal,ALX3 [21],"7.74 upbm affinity estimate (log intensity, higher = more binding, comparable within an allelic series)"
same,binding signal,ALX3 [22],"7.7 upbm affinity estimate (log intensity, higher = more binding, comparable within an allelic series)"
same,binding signal,MSX2 [23],"9.45 upbm affinity estimate (log intensity, higher = more binding, comparable within an allelic series)"
same,binding signal,ALX3 [24],"7.79 upbm affinity estimate (log intensity, higher = more binding, comparable within an allelic series)"
CGGGACCA,binding signal,HOXB4 [1],"7.51 upbm affinity estimate (log intensity, higher = more binding, comparable within an allelic series)"
same,binding signal,HOXC10 [2],"10.1 upbm affinity estimate (log intensity, higher = more binding, comparable within an allelic series)"
same,binding signal,HOXB4 [3],"7.58 upbm affinity estimate (log intensity, higher = more binding, comparable within an allelic series)"
same,binding signal,NKX2-6,"9.71 upbm affinity estimate (log intensity, higher = more binding, comparable within an allelic series)"
same,binding signal,HOXC10 [4],"10.1 upbm affinity estimate (log intensity, higher = more binding, comparable within an allelic series)"
GACCGTGC,binding signal,HOXB4 [1],"7.54 upbm affinity estimate (log intensity, higher = more binding, comparable within an allelic series)"
same,binding signal,PRRX1 [25],"9.27 upbm affinity estimate (log intensity, higher = more binding, comparable within an allelic series)"
same,binding signal,HOXB4 [3],"7.53 upbm affinity estimate (log intensity, higher = more binding, comparable within an allelic series)"
same,binding signal,PRRX1 [26],"9.23 upbm affinity estimate (log intensity, higher = more binding, comparable within an allelic series)"
CCCGCGGG,binding signal,HOXB4 [1],"8.38 upbm affinity estimate (log intensity, higher = more binding, comparable within an allelic series)"
same,binding signal,PRRX1 [25],"9.46 upbm affinity estimate (log intensity, higher = more binding, comparable within an allelic series)"
same,binding signal,HOXA2 [27],"7.19 upbm affinity estimate (log intensity, higher = more binding, comparable within an allelic series)"
same,binding signal,HOXB4 [3],"7.82 upbm affinity estimate (log intensity, higher = more binding, comparable within an allelic series)"
same,binding signal,HOXA2 [28],"10.4 upbm affinity estimate (log intensity, higher = more binding, comparable within an allelic series)"
same,binding signal,HOXA2 [29],"10.4 upbm affinity estimate (log intensity, higher = more binding, comparable within an allelic series)"
same,binding signal,PRRX1 [26],"9.2 upbm affinity estimate (log intensity, higher = more binding, comparable within an allelic series)"
same,binding signal,HOXA2 [30],"7.26 upbm affinity estimate (log intensity, higher = more binding, comparable within an allelic series)"
CAGGCGCG,binding signal,HOXB4 [1],"7.35 upbm affinity estimate (log intensity, higher = more binding, comparable within an allelic series)"
same,binding signal,HOXB6 [12],"9.01 upbm affinity estimate (log intensity, higher = more binding, comparable within an allelic series)"
same,binding signal,HOXB4 [3],"7.45 upbm affinity estimate (log intensity, higher = more binding, comparable within an allelic series)"
same,binding signal,HOXB6 [16],"8.9 upbm affinity estimate (log intensity, higher = more binding, comparable within an allelic series)"
AGACCAGC,binding signal,HOXB4 [1],"7.43 upbm affinity estimate (log intensity, higher = more binding, comparable within an allelic series)"
same,binding signal,PAX4 [31],"9.14 upbm affinity estimate (log intensity, higher = more binding, comparable within an allelic series)"
same,binding signal,PAX4 [32],"9.21 upbm affinity estimate (log intensity, higher = more binding, comparable within an allelic series)"
same,binding signal,HOXB4 [3],"7.5 upbm affinity estimate (log intensity, higher = more binding, comparable within an allelic series)"
same,binding signal,PAX4 [33],"9.31 upbm affinity estimate (log intensity, higher = more binding, comparable within an allelic series)"
same,binding signal,PAX4 [34],"9.23 upbm affinity estimate (log intensity, higher = more binding, comparable within an allelic series)"
same,binding signal,PAX4 [35],"9.22 upbm affinity estimate (log intensity, higher = more binding, comparable within an allelic series)"
same,binding signal,PAX4 [36],"9.29 upbm affinity estimate (log intensity, higher = more binding, comparable within an allelic series)"
